# Measured values from PubChem BioAssay (NCI).
# Values joined by “and” are separate entries in the source; they are usually repeats but may differ in a detail not shown here. Equal values may be shown once. About 79,000 compounds went through this panel and 15% of them were active in at least one assay; those are over-represented in the sample as a whole. Values without a mark were called inactive. Active and inactive are the calls of the source. Rule as the data show it: active = growth inhibition above about 70%; inactive = the rest.
# Tests used:
# [1] = NCI Yeast Anticancer Drug Screen. Data for the rad50 strain (AID 155);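 also: 0% = growth of vehicle-only cultures of the same strain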; conditions: S. cerevisiae rad50 strain growth inhibition, hits give high values; at 50.0 µM unless noted
# Method in brief: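 Compounds were tested on a yeast strain with an engineered DNA damage repair alteration; the reported value is growth inhibition normalised to vehicle treatment.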
# [2] = NCI Yeast Anticancer Drug Screen. Data for the mec2-1 strain (AID 157); conditions: S. cerevisiae mec2-1 strain, hits give high values; at 50.0 µM unless noted
# Method in brief: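 Using mec2-1 yeast: add compound, measure growth, express inhibition versus vehicle-treated cultures.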
# [3] = NCI Yeast Anticancer Drug Screen. Data for the sgs1 mgt1 strain (AID 161);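 also: 0% = growth of cultures given vehicle only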; conditions: S. cerevisiae sgs1 mgt1 strain, hits give high values; at 50.0 µM unless noted
# Method in brief: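 Yeast cells carrying a defined DNA-repair defect were exposed to test compounds. Growth inhibition was measured relative to vehicle-treated controls.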
# [4] = NCI Yeast Anticancer Drug Screen. Data for the cln2 rad14 strain (AID 165);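 also: 0% = growth equal to vehicle treated cultures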; conditions: S. cerevisiae cln2 rad14 strain, hits give high values; at 50.0 µM unless noted
# Method in brief: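 Yeast strain cln2 rad14, bearing defects in cell cycle control and DNA repair, serves as the test system; values reflect growth inhibition compared with vehicle.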
# [5] = NCI Yeast Anticancer Drug Screen. Data for the bub3 strain (AID 167); conditions: S. cerevisiae bub3 mutant strain, hits give high values; at 50.0 µM unless noted
# Method in brief: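 Growth of a checkpoint-deficient yeast mutant is measured after compound exposure. Values represent inhibition relative to vehicle.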
# [6] = NCI Yeast Anticancer Drug Screen. Data for the mlh1 rad18 strain (AID 175); conditions: S. cerevisiae mlh1 rad18 strain growth inhibition, hits give high values; at 50.0 µM unless noted
# Method in brief: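 Steps: expose repair-defective yeast to compound; measure growth; express inhibition against vehicle-treated controls.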
SMILES,growth inhibition [1],growth inhibition [2],growth inhibition [3],growth inhibition [4],growth inhibition [5],growth inhibition [6]
CC1=C(C)C(C#N)(C(=O)CBr)C(=N)O1 (stereo not given),37.4%,28.1%,44%,0%,33.1%,68.2%
CN(C1=CC(=O)c2ccccc2C1=O)C1CCCCC1,14.1%,49.5%,37.4%,-7.05%,63%,42.2%
CC12C=CC(=O)C(O)C1CC=CC2 (stereo not given),12.6%,14.3%,4.3%,6.05%,11.4%,8.95%
c1ccc(Cc2cncc(Cc3ccccc3)c2)cc1,-22.5%,1.95%,6.85%,-58.6%,55.5%,9.1%
CCN(CC)c1ccc2cc(C(=O)Nc3ccccc3)c(=N)oc2c1,15.5%,5.45%,1.8%,13.7%,-20.2%,-39.1%
C/C(=N/N)c1ccc2[nH]c3c(C)cc([N+](=O)[O-])c(C)c3c2c1,16.9%,-6.9%,-22.9%,13.7%,3.65%,6.35%
C/C(N)=N\O,20.1%,4.1%,2.45%,9.85%,0.1%,1.65%
COc1cc(Nc2nc3ccc(C(F)(F)F)cc3nc2C(=O)O)cc(OC)c1OC,15.8%,20.3%,29.9%,48.7%,24.8%,10.3%
O=C1N(C2CCCCC2)C(/C=C/c2ccccc2)C1(c1ccccc1)c1ccccc1 (stereo not given),22.4%,0.25%,3.65%,19.6%,-6.05%,4.7%
Clc1ccccc1C1SCc2nc3ccccc3n21 (stereo not given),10.8%,-7.85%,53.2%,18.9%,26.4%,22.6%
O=C(Nc1noc(-c2ccccc2)n1)c1ccccc1CNc1noc(-c2ccccc2)n1,-7.75%,-4.85%,0.8%,-10.8%,-6.7%,0%
O=C1CSC(c2ccc([N+](=O)[O-])cc2)N1c1ccc(-n2c(-c3ccccc3)nc3ccccc3c2=O)cc1 (stereo not given),2.5%,-10.2%,15.2%,-10.5%,30%,13.2%
ClN(Cl)c1nc(-c2ccccc2)nc(N(Cl)Cl)n1,18.1%,29.6%,34.9%,-38.1%,32.5%,31.5%
CC(C)NCC(O)c1ccc(O)c(O)c1 (stereo not given),31.9% and -20.8%,-10.6% and -23.4%,-3.35% and 16.2%,14.7% and -52%,18.7% and 27.4%,-0.1% and -4.95%
COc1cc(OC)c(-c2cc(=O)c3c(OC)c(OC)c(OC)c(OC)c3o2)cc1OC,-2.95%,-3.8%,-2.8%,-44%,36.2%,-21.1%
O=C1CN(c2cccc(C(F)(F)F)c2)C(=O)CN1/N=C/c1ccc[nH]1,-27.7%,-3.25%,9.45%,15.8%,-7.1%,-5.4%
O=Nc1c(O)c2ccccc2[nH]c1=O,15.6%,33.6%,34.6%,24.9%,57.5%,30.4%
O=C1/C(=C/c2cccc(Br)c2)Cc2ccccc21,20.9%,-7.9%,12.3%,18.1%,-1.35%,15.8%
NNC(=O)CC(=O)NN,6.9%,2.05%,-11.4%,-10.7%,2.95%,18.4%
CCCCCCCCCCCCCCCCCCOC(=O)CC(C)=O,-2.75%,-4.55%,-12.2%,-5%,-9.2%,3.95%

SMILES,growth inhibition [1],growth inhibition [2],growth inhibition [3],growth inhibition [4],growth inhibition [5],growth inhibition [6]
CC(C)C(=O)/C=C/c1ccc(Cl)cc1,0.95% and -1.3%,-18.9% and -16.6%,-16.1% and -10.2%,-66.7% and -44.9%,-0.75% and -28.1%,-16.9% and -8.65%
Cc1ccc2cc(-c3ccccc3)[nH]c2c1,-15.3%,-11.2%,-13.6%,-13.4%,-33.6%,-55%
Nn1c(-c2cccc(Cl)c2)nc2ccccc2c1=O,-18.6%,5.45%,13%,25.7%,17.9%,36.8%
CC1C(c2ccccc2)OCCN1CN1C(=O)c2ccccc2C1=O (stereo not given),10.8%,17.4%,12.4%,21.8%,17.1%,-3.6%
CCCCC(C#N)C(=O)NC(N)=O (stereo not given),-7%,3.2%,-8.05%,0.4%,4.85%,-7.25%
Cc1cc(C(=O)C(C#N)=Nc2ccc(N(C)C)cc2)c(CN2C(=O)c3ccccc3C2=O)c(=O)n1C,22.9%,-12.1%,19.3%,-28.1%,-6.15%,5.95%
COC(=O)c1c(C)ccc(C)c1Nc1cc(C)ccc1C,-2.65%,-18%,-1.2%,9.55%,5.65%,-15.7%
CN(Cc1ccccc1Cl)C(=O)Nc1cccc(Cl)c1,61.5%,78% (active),80.7% (active),80% (active),86.7% (active),90.2% (active)
CCNC(=O)c1ccccc1N=NN(C)C,-1.15%,25.4%,-0.65%,5.65%,5%,21.9%
O=C(OCC1OCOC2C(COC(=O)c3ccccc3)OCOC12)c1ccccc1 (stereo not given),9.05%,4.35%,8.05%,4.8%,13.7%,15.7%
Cc1c(CC#N)cc(C)c2c3c([nH]c12)-c1ccccc1CC3,35.5%,35.2%,44%,11.8%,37.5%,18.9%
CC(=O)CCCCC(=O)Nc1ccc(CC(NC(=O)OC(C)(C)C)C(=O)NCC(=O)OCc2ccccc2)cc1 (stereo not given),-38.5%,-4.5%,-1.6%,8.85%,10%,-12.1%
CC(=O)Oc1ccc(CCC(=O)O)cc1,18.8%,12.6%,6.9%,57.9%,11.4%,20.9%
Cc1ccc(S(=O)(=O)c2c3[nH]c4ccccc4nc3n3c2nc2ccccc23)cc1,-14.2%,-45.5%,-19.2%,-87.3%,-26.8%,-14.3%
CC(C)=Nn1cnc2c1NC(C)(C)N=C2C(N)=O,-18.8%,-17.2%,-12.2%,7.85%,14.8%,-15.6%
CN(C)Cc1ccccc1CC1(O)CCCC1,19.6%,-2.75%,-4.3%,-10.1%,0.3%,-12.5%
C/C(CCC(CC(=O)O)C(C)C)=N\NC(N)=O (stereo not given),-5.85%,1.8%,-6.65%,-35.9%,-27.4%,4.65%
CCC(SC(CC)(CC)C(=O)O)C(N)=O (stereo not given),-9.9%,0.05%,-8.15%,-23%,-6%,-8.1%
CN(C)c1ccc(S(=O)(=O)OC2C(C3COC(C)(C)O3)OC3OC(C)(C)OC32)cc1 (stereo not given),-8.5%,0.75%,-8.7%,-16.2%,3.25%,4.7%
CC(C)=NNC(=O)c1ccc(N)cc1,36.1%,15%,14.4%,15.8%,22.1%,15.3%
